Screening results deposited in PubChem by several laboratories.
A selection: hits, their analogues and other compounds. The true share with any hit is near 4%.
Rv3671c inh: Rv3671c (M. tuberculosis) protease inhibition; inhibition, % at 5.96 µM; 0.048% of 320,000 active; in the data active means inhibition above about 38%;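 further: extracellular domain of Rv3671c used as enzyme; 0% = enzyme with DMSO and 100% = no enzyme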
GDH-TPI inh: inhibits GDH-TPI coupling enzymes, artifact for Mtb FBA screen; GDH-TPI coupled enzyme counterscreen, NADH absorbance; inhibition, % at 4.8 µM; 1.2% of 360,000 active; in the data active means inhibition above about 30%;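 further: 0% = DMSO wells and 100% = wells lacking the enzyme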
Mtb UGM inh: Mtb UDP-galactopyranose mutase inhibition; P9WIQ1; purified UGM, fluorescence polarization probe displacement; inhibition, % at 10 µM; 0.06% of 320,000 active; in the data active means inhibition above about 10%, passing the limit was not always enough; inconclusive means no clear call, values can overlap the other calls
Mtb FBA inh: inhibitors of M. tuberculosis fructose-bisphosphate aldolase; inhibition, % at 1 µM; 2.3% of 360,000 active; purified M. tuberculosis FBA, fluorescence read-out; P9WQA3; in the data active means inhibition above about 27%;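 further: 0% = vehicle and 100% = reference inhibitor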
Target sequence (P9WQA3 whole entry, looked up): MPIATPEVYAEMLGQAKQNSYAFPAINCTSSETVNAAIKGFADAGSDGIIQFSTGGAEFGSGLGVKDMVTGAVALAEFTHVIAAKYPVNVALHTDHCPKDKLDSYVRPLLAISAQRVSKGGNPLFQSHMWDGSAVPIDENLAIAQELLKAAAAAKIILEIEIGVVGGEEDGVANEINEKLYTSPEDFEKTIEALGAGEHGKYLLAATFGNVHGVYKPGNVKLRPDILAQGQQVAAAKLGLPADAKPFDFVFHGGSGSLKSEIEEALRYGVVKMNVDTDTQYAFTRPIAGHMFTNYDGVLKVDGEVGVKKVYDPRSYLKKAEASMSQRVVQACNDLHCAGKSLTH
RecA intein inh: inhibitors of M. tuberculosis RecA intein splicing; inhibition, % (concentration not given with the values); P9WHJ3; 0.75% of 290,000 active; cell-free RecA intein splicing, fluorescence; in the data active means inhibition above about 30%; inconclusive means no clear call, values can overlap the other calls;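 further: 0% = vehicle wells and 100% = reference inhibitor control wells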
Mtb bLac sens: beta-lactam sensitization of Mtb H37Rv; M. tuberculosis H37Rv growth with meropenem, percent inhibition; inhibition, % at 25 µM; 0.27% of 330,000 active; AID 434955; call rule not given here;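 further: growth measured after seven days incubation then overnight dye step; 0% = bacteria only wells and 100% = bacteria with antibiotic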
* hit, by the source's call.

Screening CC1(C(=O)NCCc2ccccc2)Cc2c(-c3ccc(C(N)=O)cc3)ccnc2O1 (stereo not drawn) returned GDH-TPI inh 12 and Mtb FBA inh 3.
For O=C(NN1C(=O)NC2(CCCCC2)C1=O)c1ccc(Cl)c(Cl)c1 the results were Rv3671c inh -1, GDH-TPI inh -5, Mtb UGM inh -1, Mtb FBA inh 3 and Mtb bLac sens -1.
Screening COc1cc(/C=N/NC(=O)c2ccc3c(c2)OCO3)ccc1O returned GDH-TPI inh 35*, Mtb UGM inh 0, Mtb FBA inh 1, RecA intein inh -2 and Mtb bLac sens 4.
`CC1(c2ccncc2)Nc2ccccc2-c2nc3ccccc3n21` (stereo not drawn) gave Rv3671c inh -2, GDH-TPI inh 8, Mtb UGM inh 2, Mtb FBA inh 158*, RecA intein inh 0 and Mtb bLac sens 2.
For O=C(COc1ccccc1C(=O)N/N=C\c1ccc(O)c(O)c1)N/N=C/c1ccc(O)c(O)c1 the results were Rv3671c inh -4, GDH-TPI inh 56*, Mtb UGM inh -2, Mtb FBA inh 1, RecA intein inh -5 and Mtb bLac sens 18.
Screening O=C(O)c1ccc(/C=C2\SC(=S)N(Nc3ccccc3)C2=O)cc1 returned Rv3671c inh -4, GDH-TPI inh 34*, Mtb UGM inh 4, Mtb FBA inh -1, RecA intein inh -4 and Mtb bLac sens 85.
CN(C)c1ccc(C=O)c(Oc2ccccc2)c1 was read as GDH-TPI inh 38* and Mtb FBA inh -2.
For Nc1cc(N)nc(SCc2ccccc2Cl)n1 the results were GDH-TPI inh -4 and Mtb FBA inh -2.
N#Cc1ccc(C(=O)Nn2cnnc2)cc1 was read as Rv3671c inh 0, GDH-TPI inh -1, Mtb UGM inh -3, Mtb FBA inh 0, RecA intein inh -1 and Mtb bLac sens 2.
`C/C(=N\Nc1ccccn1)c1ccc(C(C)C)cc1` gave Rv3671c inh 2, GDH-TPI inh 8, Mtb UGM inh -2, Mtb FBA inh 3, RecA intein inh 2 and Mtb bLac sens 21.
Screening O=C(O)c1c[nH]c2ccc([N+](=O)[O-])cc2c1=O returned GDH-TPI inh 7 and Mtb FBA inh -3.
`CCCCC(NC(=O)COc1cc2c(c3oc(=O)cc(C)c13)CCC(C)(C)O2)C(=O)O` (stereo not drawn) gave Rv3671c inh 4, GDH-TPI inh 26, Mtb UGM inh 6, Mtb FBA inh active, RecA intein inh -4 and Mtb bLac sens -4.
Screening COC(=O)c1ccc2c(C)c(C3(O)CCCCC3)[nH]c2c1 returned Rv3671c inh -4, GDH-TPI inh 17, Mtb UGM inh -3, Mtb FBA inh active and Mtb bLac sens -1.
`O=C(N[C@@H]1CCC(=O)N(CC[C@H](Sc2ccccc2)c2ccccc2)CC1)OCc1ccccc1` gave Rv3671c inh -6, GDH-TPI inh 14, Mtb UGM inh 0, Mtb FBA inh 0, RecA intein inh 9 and Mtb bLac sens 0.
For Oc1ccc(Cl)cc1CN1CCN(Cc2ccccc2)CC1 the results were Rv3671c inh -2, GDH-TPI inh 63*, Mtb UGM inh -3, Mtb FBA inh -12, RecA intein inh 0 and Mtb bLac sens 2.
Screening Cc1ccc(S(=O)(=O)c2cc3c(=O)n4ccccc4nc3n(Cc3ccco3)c2=N)cc1C returned Rv3671c inh 0, Mtb UGM inh -1, RecA intein inh -63 and Mtb bLac sens -1.
COc1ccc(/C=C(\C#N)C(=O)NCC2CCCO2)cc1OC (stereo not drawn) was read as Rv3671c inh 4, GDH-TPI inh 20, Mtb UGM inh 1, Mtb FBA inh -6, RecA intein inh -2 and Mtb bLac sens -2.
CCOc1ccccc1N(C)C(=O)c1cc2c(=O)n(CC)c3ccccc3c2s1 was read as Rv3671c inh -15, GDH-TPI inh 42*, Mtb UGM inh -7, Mtb FBA inh 4, RecA intein inh 9 and Mtb bLac sens 3.
For Cc1cc(C)c(S(=O)(=O)NC2CC(C)(C)NC(C)(C)C2)cc1Br the results were GDH-TPI inh 7, Mtb UGM inh -1, Mtb FBA inh -1, RecA intein inh 0 and Mtb bLac sens -1.
`CCc1cc(=O)oc2cc(C)cc(OCc3nn[nH]n3)c12` gave Rv3671c inh -4, GDH-TPI inh 9, Mtb UGM inh 1, Mtb FBA inh 119*, RecA intein inh -3 and Mtb bLac sens -11.
O=C(c1cccnc1)c1cc2ccccc2[nH]1 was read as Rv3671c inh 8, GDH-TPI inh 35*, Mtb UGM inh -4, Mtb FBA inh 0, RecA intein inh -2 and Mtb bLac sens -4.
For O=C(Nc1nncs1)c1cc(S(=O)(=O)N2CCCCC2)ccc1Cl the results were Rv3671c inh -9, GDH-TPI inh -4, Mtb UGM inh 1, Mtb FBA inh 1, RecA intein inh 3 and Mtb bLac sens -8.
For CCNC(=O)C(=O)NCCC1CCCCN1S(=O)(=O)c1cccs1 (stereo not drawn) the results were Rv3671c inh 7, GDH-TPI inh 12, Mtb UGM inh -1, Mtb FBA inh 130*, RecA intein inh 0 and Mtb bLac sens -13.
Nc1nonc1-n1nnc(C(=O)N/N=C/c2ccc(O)cc2)c1COc1ccc(F)cc1 was read as Rv3671c inh -6, GDH-TPI inh 32*, Mtb UGM inh -2, Mtb FBA inh -2, RecA intein inh -3 and Mtb bLac sens 0.
CCCCCOC(=O)c1c(N)n(CCOC)c2nc3ccccc3nc12 was read as Rv3671c inh -90, GDH-TPI inh 23, Mtb UGM inh 2, Mtb FBA inh active, RecA intein inh -134 and Mtb bLac sens 5.
Screening COc1ccccc1Oc1c(C)oc2c(CN3CCN(C)CC3)c(O)ccc2c1=O returned Rv3671c inh 6, Mtb UGM inh -4, RecA intein inh -2 and Mtb bLac sens -14.
`COCCCn1c(C(=O)NCCN2CCOCC2)cc2c(=O)n3ccccc3nc21` gave Rv3671c inh -3, GDH-TPI inh 10, Mtb UGM inh 1, Mtb FBA inh active, RecA intein inh -390 and Mtb bLac sens -1.
CN(C)c1ccc(/C=N/NC(=O)c2nnn(-c3nonc3N)c2CN(C)c2ccccc2)cc1 was read as Rv3671c inh 5, GDH-TPI inh 31*, Mtb UGM inh -1, Mtb FBA inh 8, RecA intein inh -6 and Mtb bLac sens -3.
For COc1cccc(CNc2nc3cc(-c4cccc(Cl)c4)sc3c(=O)n2C)c1 the results were GDH-TPI inh 15 and Mtb FBA inh 4.
`CCN(CC)Cc1c(O)c(Cl)cc2c(C)cc(=O)oc12` gave GDH-TPI inh 10, Mtb FBA inh active and RecA intein inh -152.
Screening COc1cc(/C=N/NC(=O)c2nnn(-c3nonc3N)c2C(C)C)ccc1O returned Rv3671c inh -5, GDH-TPI inh 32*, Mtb UGM inh -2, Mtb FBA inh -3, RecA intein inh -3 and Mtb bLac sens -1.
